Experiment [1] in a line: NCI Yeast Anticancer Drug Screen. Data for the rad50 strain (AID 155).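 Also: 0% = growth of vehicle-only cultures of the same strain.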 Particulars: S. cerevisiae rad50 strain growth inhibition, stronger effect = higher value; at 50.0 µM unless noted. The method, boiled down:
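Genetically altered yeast (DNA repair pathway); compound treatment; growth inhibition vs vehicle ctrl.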

Experiment [2] is described as follows: NCI Yeast Anticancer Drug Screen. Data for the mec2-1 strain (AID 157). Particulars: S. cerevisiae mec2-1 strain, stronger effect = higher value; at 50.0 µM unless noted. The method, boiled down:
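Vehicle-treated cultures served as reference for growth inhibition of compound-exposed mec2-1 yeast.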

Experiment [3] is described as follows: NCI Yeast Anticancer Drug Screen. Data for the sgs1 mgt1 strain (AID 161).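 Also: 0% = growth of cultures given vehicle only.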 As to conditions: S. cerevisiae sgs1 mgt1 strain, stronger effect = higher value; at 50.0 µM unless noted. The method, boiled down:
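Mutant yeast exposed to compound; growth scored against vehicle-only wells.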

The nature of experiment [4]: NCI Yeast Anticancer Drug Screen. Data for the cln2 rad14 strain (AID 165).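 Also: 0% = growth equal to vehicle treated cultures.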 As to conditions: S. cerevisiae cln2 rad14 strain, stronger effect = higher value; at 50.0 µM unless noted. In outline: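 Each compound was tested on cln2 rad14 yeast. Inhibition of growth was calculated against vehicle-exposed controls.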
Experiment [5] in a line: NCI Yeast Anticancer Drug Screen. Data for the bub3 strain (AID 167). As to conditions: S. cerevisiae bub3 mutant strain, stronger effect = higher value; at 50.0 µM unless noted. The method, boiled down:
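Yeast carrying a defined mutation is treated with each compound, and growth is compared with that of vehicle-exposed cells to give inhibition.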

The nature of experiment [6]: NCI Yeast Anticancer Drug Screen. Data for the mlh1 rad18 strain (AID 175). As to conditions: S. cerevisiae mlh1 rad18 strain growth inhibition, stronger effect = higher value; at 50.0 µM unless noted. In outline: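 Vehicle-treated cultures served as the reference for growth inhibition in a yeast strain carrying DNA damage repair alterations exposed to each compound.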

This is part of a sample that, as a whole, favours compounds with a hit. Of some 79,000 tested, about 15% had one in any assay. A number with no mark means an inactive call. Calls of active or inactive are those of the source. Rule as the data show it: active = growth inhibition above about 70%; inactive = the rest. Where a SMILES comes first, the peptide text is derived from it. The star is where a group is joined. Cbz = O=C(OCc1ccccc1)*

Take `CC(C)(O)C(O)c1ccccc1` (centres undefined): the growth inhibition in experiment [1] was 10.9%; in experiment [2], 7%; in experiment [3] it was 9.1%; in experiment [4] it was 2.3%; in experiment [5], 1%; in experiment [6] it was 1.35%.

For the compound `NC(=O)C1CC1`, the growth inhibition in experiment [1] was -9.4%; in experiment [2], 2.25%; in experiment [3] it was -9.7%; in experiment [4], -7.7%; in experiment [5], 9.25%; in experiment [6] it was -4%.

In the case of `CN1N=C(c2ccncc2)OC1c1cccc(C(F)(F)F)c1` (centres undefined), the growth inhibition was -63.6% in experiment [1]; -65.9% in experiment [2]; -32.8% in experiment [3]; -3.6% in experiment [4]; 0.75% in experiment [5]; -21.3% in experiment [6].

Consider `NC(=O)C(Cc1ccccc1)NC(=O)C(Cc1ccccc1)NC(=O)C(Cc1ccccc1)NC(=O)OCc1ccccc1` (stereo not drawn) (Cbz-Phe-Phe-Phe-NH2; configuration not given here), for which the growth inhibition in experiment [1] was 25.6%; in experiment [2], 7.8%; in experiment [3], 17.6%; in experiment [4], -12%; in experiment [5] it was -5.2%; in experiment [6] it was 21.9%.

Turning to `Cc1ccccc1C(c1ccccc1Cl)[N+](C)(C)C` (centres undefined), the growth inhibition was 35% in experiment [1]; 14.7% in experiment [2]; 27.1% in experiment [3]; 19.2% in experiment [4]; -3.95% in experiment [5]; 43.1% in experiment [6].

Consider `CC(C)CCC(C)C1CCC2C3CCC4CC(=O)CC4(C)C3CCC12C` (centres undefined), for which the growth inhibition in experiment [1] is -13.5%; in experiment [2], 7.2%; in experiment [3] it was -20.1%; in experiment [4], -10.4%; in experiment [5], -11.6%; in experiment [6], 2.85%.

`CC1=CC(=C2C=C(C)C(=O)C(C)=C2)C=C(C)C1=O`: the growth inhibition in experiment [1] was 9.85%; in experiment [2] it was -6.65%; in experiment [3], 24.4%; in experiment [4], -0.25%; in experiment [5], 4.25%; in experiment [6] it was 14.2%.

`O=[N+]([O-])c1ccc(NN=C2CCCCC2)c([N+](=O)[O-])c1`: the growth inhibition in experiment [1] is 9.1%; in experiment [2] it was -18.2%; in experiment [3], 1.8%; in experiment [4], -39.6%; in experiment [5], 2.7%; in experiment [6], 30.6%.

Take `COc1cc2c(cc1OC)C(=O)c1nccc3ccc(OC)c(c13)O2`: the growth inhibition in experiment [1] was -0.35%; in experiment [2], 17.1%; in experiment [3] it was 23.3%; in experiment [4], 4.75%; in experiment [5] it was 16.6%; in experiment [6], 16.6%.

Consider `S=C(NCc1cccc(Cl)c1)Nc1ccccc1`, for which the growth inhibition is -4.65% in experiment [1]; 27.9% in experiment [2]; 14.2% in experiment [3]; -24.9% in experiment [4]; 29.6% in experiment [5]; 24.4% in experiment [6].

`CC1=Cc2cccc(C)c2C(=O)C1=O`: the growth inhibition in experiment [1] was 93.6% (active); in experiment [2] it was 95.2% (active); in experiment [3] it was 94.5% (active); in experiment [4] it was 92.8% (active); in experiment [5], 93.8% (active); in experiment [6], 93.2% (active).

With `CC(O)c1cccc(NC(=O)NC2CCCCC2)c1` (centres undefined), the growth inhibition in experiment [1] was -2.55%; in experiment [2] it was 28.1%; in experiment [3] it was 10.8%; in experiment [4], -6.1%; in experiment [5], 29.4%; in experiment [6], 27.8%.

With `[N-]=[N+]=Nc1c2c(nc3ccccc13)CCCC2`, the growth inhibition in experiment [1] is -38.1%; in experiment [2], -10.2%; in experiment [3], -21.4%; in experiment [4], -51.1%; in experiment [5], 0.3%; in experiment [6] it was -4.4%.

Regarding `COc1cccc(C2c3cc4c(cc3OC(NNS(=O)(=O)c3ccc(C)cc3)C2C)OCO4)c1OC` (centres undefined), the growth inhibition is 3.75% in experiment [1]; 4.55% in experiment [2]; 10.3% in experiment [3]; 8.05% in experiment [4]; 36.9% in experiment [5]; 18.2% in experiment [6].

Regarding `COC(=O)C(Cc1ccccc1)C(=O)C(CC(=O)OC(C)(C)C)NC(=O)OC(C)(C)C` (centres undefined), the growth inhibition in experiment [1] was 14.7%; in experiment [2], 1.15%; in experiment [3] it was 17%; in experiment [4], 10.8%; in experiment [5], 22.1%; in experiment [6] it was -27.5%.

For the compound `O=[N+]([O-])c1cc(N(c2ccccc2)c2ccccc2)c(Cl)cc1Cl`, the growth inhibition in experiment [1] is -8.35%; in experiment [2] it was -16.1%; in experiment [3], -27.1%; in experiment [4], -2.55%; in experiment [5], 5.5%; in experiment [6], -3%.

For `COc1ccc(C(C)(OC)c2cc(C(C)(C)C)c(O)c(C(C)(C)C)c2)cc1` (centres undefined), the growth inhibition in experiment [1] is -19.2%; in experiment [2], -12.6%; in experiment [3], -20.2%; in experiment [4] it was -0.55%; in experiment [5] it was -2.05%; in experiment [6] it was -21.6%.

As for `COc1ccc(NC(=O)/C(=N\NC(=O)C[n+]2ccccc2)c2c(O)c3ccc(O)cc3oc2=O)c([N+](=O)[O-])c1`, the growth inhibition is 26.6% in experiment [1]; 47.2% in experiment [2]; 29.4% in experiment [3]; 7.55% in experiment [4]; 39.5% in experiment [5]; 39.1% in experiment [6].

In the case of `O=C1CSC(c2ccccc2Cl)N1N1C(=O)CSC1c1ccccc1Cl` (centres undefined), the growth inhibition in experiment [1] was 32.4%; in experiment [2] it was 19.2%; in experiment [3] it was 28.1%; in experiment [4] it was 27.5%; in experiment [5], 24.3%; in experiment [6], 28.1%.
